Screens deposited in PubChem BioAssay by University of Kansas High Throughput Screening Laboratory.
Shown is part of a subset that was picked to be rich in hits.
Pf apPOL inh – Pf-apPOL inhibitors, biochemical, fluorescence | Plasmodium falciparum apicoplast DNA polymerase (apPOL) | Recombinant Pf-apPOL, molecular beacon fluorescence, 1.5 h | inhibition, % at 10 µM | 210,000 tested, 0.25% active | AID 1794808, 2022
mHTT-CaM PPI inh – mutant huntingtin-calmodulin interaction inhibitors – biochemical, AlphaScreen, primary screen; P42858; AID 1671202, 2021; AlphaScreen His-mHTT/GST-CaM binding, luminescence; inhibition, % at 15 µM; 190,000 tested, 3.6% active;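 further: 0% = both proteins with DMSO and 100% = one protein alone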
* = called active by the depositor. No stated cut-off is given here; in the data, active means inhibition above about 50%; inactive means the rest.

`COc1cccc(/C=C2/C(=O)N(c3ccc(Cl)c(Cl)c3)N=C2C)c1O` gave Pf apPOL inh -5 and mHTT-CaM PPI inh 60*.
For O=C(Nc1nnc(-c2ccsc2)o1)c1cc(-c2ccccc2)on1 the results were Pf apPOL inh -228 and mHTT-CaM PPI inh -4.
Screening Cc1cc(NCc2ccc([N+](=O)[O-])cc2)ccc1Br returned Pf apPOL inh -2 and mHTT-CaM PPI inh 58*.
Screening CCCc1[nH]nc2c1C(c1ccc(Cl)c([N+](=O)[O-])c1)C(C#N)=C(N)O2 (centres undefined) returned Pf apPOL inh 4 and mHTT-CaM PPI inh 10.
Screening COc1ccc(C(=O)N2CCc3cn(C)c4cccc(c34)C2)cc1 returned Pf apPOL inh -2 and mHTT-CaM PPI inh 55*.
`CN1CCN(CCNC(=O)c2ccc3nc(-c4ccc(Cl)cc4)cn3c2)CC1` gave Pf apPOL inh -5 and mHTT-CaM PPI inh 12.
For COc1ccc(O)c(-c2cc(-c3ccccc3C)[nH]n2)c1 the results were Pf apPOL inh 7 and mHTT-CaM PPI inh 69*.
N#Cc1ccc(CNC(=S)Nc2ccc(Cl)c(Cl)c2)cc1 was read as Pf apPOL inh 61*.
Screening c1cc(-c2noc(C3CCCCN3CC3CC3)n2)ccn1 (centres undefined) returned Pf apPOL inh -16 and mHTT-CaM PPI inh 15.
Screening CCN1C(=O)Cc2ccccc2C1C(=O)NCc1cccc(C)c1 (centres undefined) returned Pf apPOL inh -1 and mHTT-CaM PPI inh 2.
For COCC(=O)NC(c1ccccc1)c1cc(Cl)c2cccnc2c1O (centres undefined) the results were Pf apPOL inh -10 and mHTT-CaM PPI inh 100*.
Screening O=C(O)c1ccc([N+](=O)[O-])c2c1NC(C1CC=CCC1)C1CC=CC21 (centres undefined) returned Pf apPOL inh 2 and mHTT-CaM PPI inh 41.
For O=C1NC2(CCN(Cc3ccccc3)CC2)N=C1c1cccc(Cl)c1 the results were Pf apPOL inh -2 and mHTT-CaM PPI inh 10.
`CCc1ccc(O)c(N=Cc2cc(I)ccc2O)c1` gave Pf apPOL inh 14 and mHTT-CaM PPI inh 54*.
Cc1ccc(C(Nc2ccccn2)c2ccc3cccnc3c2O)cc1 (centres undefined) was read as Pf apPOL inh 3 and mHTT-CaM PPI inh 99*.
`O=C(NCCC(O)c1ccoc1)C12CC3CC(CC(C3)C1)C2` (centres undefined) gave Pf apPOL inh 2 and mHTT-CaM PPI inh -5.
`COc1ccc(C(=O)NC(N2CCCCC2)C(Cl)(Cl)Cl)cc1` (centres undefined) gave Pf apPOL inh 44 and mHTT-CaM PPI inh -10.
Screening CC12CC(NC(=O)N1c1cccc(F)c1)c1ccccc1O2 (centres undefined) returned Pf apPOL inh 4 and mHTT-CaM PPI inh -10.
For CCn1c(=O)c(C(=O)N2CCN(C)CC2)nc2ccccc21 the results were Pf apPOL inh -8 and mHTT-CaM PPI inh 1.
For CC1C(=O)N(Cc2cn(CCC3OCCO3)nn2)CCS(=O)(=O)N1Cc1ccc(-c2ccccc2)cc1 (centres undefined) the results were Pf apPOL inh 7 and mHTT-CaM PPI inh 74*.
Screening CCc1ccccc1NC(=O)N1CCCC1c1cc(C(C)C)no1 (centres undefined) returned Pf apPOL inh -1 and mHTT-CaM PPI inh 7.
`Cc1ccc(NC(=O)c2ccc(F)c(S(=O)(=O)N(C)Cc3ccccc3)c2)cc1F` gave Pf apPOL inh -3 and mHTT-CaM PPI inh -11.
For COc1ccccc1C1CC(c2ccc(Cl)cc2Cl)Nc2nc(N)nn21 (centres undefined) the results were Pf apPOL inh -3 and mHTT-CaM PPI inh 57*.
`Nc1c(Br)cc(Cl)c2c1C(=O)c1ccccc1C2=O` gave Pf apPOL inh 5 and mHTT-CaM PPI inh 18.
Screening Cc1nc2c(C(=O)NC3CC3)cnn2c(C)c1Cc1ccccc1Cl returned Pf apPOL inh -6 and mHTT-CaM PPI inh 58*.
Screening Cc1ccsc1CNS(=O)(=O)c1ccccc1 returned Pf apPOL inh -3.
CCN1CCN(C(=O)CCC2CCCN(C(=O)Nc3cccc(F)c3)C2)CC1 (centres undefined) was read as Pf apPOL inh -6 and mHTT-CaM PPI inh 18.
For CCN1CCc2c(sc(NC(=O)Nc3ccc(Cl)c(Cl)c3)c2C(N)=O)C1 the results were Pf apPOL inh 0 and mHTT-CaM PPI inh 85*.
Screening CCc1ccc(S(=O)(=O)N2CCCC(C)(C(=O)NCc3ccc(OC)cc3)C2)cc1 (centres undefined) returned Pf apPOL inh -5 and mHTT-CaM PPI inh -7.
For CC(=O)NC1=NN(C(C)=O)C(C)(c2ccc(-c3ccccc3)cc2)S1 (centres undefined) the results were Pf apPOL inh -5 and mHTT-CaM PPI inh 51*.
Screening Cc1cc(Br)ccc1NS(=O)(=O)c1ccc2nc(-c3ccccc3)[nH]c2c1 returned Pf apPOL inh -9 and mHTT-CaM PPI inh -2.
Screening COc1cccc(-n2ccnc2N2CCN(C(=O)c3ccc(F)c(F)c3)CC2)c1 returned Pf apPOL inh 18 and mHTT-CaM PPI inh 54*.
For CN1C(=O)NC(c2ccc(F)cc2)C2=C1CN(Cc1ccccc1)C2=O (centres undefined) the results were Pf apPOL inh -2 and mHTT-CaM PPI inh 17.
Screening COc1cc(C(CCN2CCOCC2)c2c(OC)cc(OC)c3c(-c4ccccc4)cc(=O)oc23)cc(OC)c1OC (centres undefined) returned Pf apPOL inh -22 and mHTT-CaM PPI inh 75*.
For COc1ccc(-c2csc(N)n2)cc1OC the results were Pf apPOL inh -2 and mHTT-CaM PPI inh 18.
For Cc1ccccc1N=c1oc2ccc(Br)cc2cc1C(=O)Nc1nccs1 the results were Pf apPOL inh -5 and mHTT-CaM PPI inh -4.
Screening CN(C)c1cc(OC2CCN(C(=O)c3ccnn3C)C2)ncn1 (centres undefined) returned Pf apPOL inh 2 and mHTT-CaM PPI inh 3.
`COc1ccccc1/C=C1\SC(=O)N(Cc2ccc(F)cc2)C1=O` gave Pf apPOL inh -6 and mHTT-CaM PPI inh -3.
`Cc1ccc(NC(=O)c2ccc(C)cc2Cl)c(C)c1` gave Pf apPOL inh 1 and mHTT-CaM PPI inh 0.
For CCOC1=NC2Nc3ccc(Cl)cc3N(C)C2C1c1ccc([N+](=O)[O-])cc1 (centres undefined) the results were Pf apPOL inh -2 and mHTT-CaM PPI inh 54*.
Clc1ccc(C2Oc3ccccc3C3=C2C(c2cccs2)n2ncnc2N3)cc1 (centres undefined) was read as Pf apPOL inh -8 and mHTT-CaM PPI inh 56*.
For C=CCS(=O)CC(N)C(=O)O (centres undefined) the results were Pf apPOL inh -8.
`Cc1[nH]nc2c1C(c1ccccc1C(F)(F)F)CC(=O)N2` (centres undefined) gave Pf apPOL inh 2 and mHTT-CaM PPI inh 1.
Screening O=C(Cc1csc(NC(=O)c2cnccn2)n1)NCCOc1ccc(F)cc1 returned Pf apPOL inh -4 and mHTT-CaM PPI inh -2.
Cc1ccc(NC(=O)c2cc(C(C)C)n3nccc3n2)cc1C was read as Pf apPOL inh 5 and mHTT-CaM PPI inh -15.
Cc1ccccc1CS(=O)(=O)CCC(=O)NCc1ccco1 was read as Pf apPOL inh -13 and mHTT-CaM PPI inh 1.
For COc1cc(NC(=O)N2CC3CCCN3c3ccccc32)cc(OC)c1 (centres undefined) the results were Pf apPOL inh 4 and mHTT-CaM PPI inh 50.
For COc1ccc(NC(=O)C2CCc3nc(N4CCCC4)ncc3C2)c(C)c1 (centres undefined) the results were Pf apPOL inh -9 and mHTT-CaM PPI inh 0.
